High-throughput results: PubChem, several laboratories
697 NFkB inh: inhibitors of the PMA/ionomycin-induced NF-kB reporter in 697 B cells; 697 B-cell NF-kB luciferase reporter, 16 h; inhibition, % at 4 µM; actives 0.33% (n = 330,000); in the data active = inhibition above about 35%
Jurkat NFkB inh: lowers PMA/ionomycin-induced NF-kB signal in Jurkat cells; actives 0.53% (n = 330,000); AID 435003; PMA/ionomycin-induced NF-kB luciferase reporter, luminescence; inhibition, % at 4 µM; in the data active = inhibition above about 50%
HIF activator: HIF pathway transcriptional activation | actives 0.32% (n = 300,000) | activation, % at 7.5 µM (by protocol) | AID 1910 | U2OS HRE-luciferase reporter, luminescence; normalized: DMSO 0%, desferrioxamine 100%;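 active = mean activation of at least 10% of the iron chelator positive control signal, with at least half of replicates also reaching 10%; inconclusive = mean and replicate majority disagree about reaching 10%; inactive = mean and most replicates under 10%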
CFTR F508del cor: CFTR F508del correction in bronchial cells. activity (quench increase), % at 7.58 µM. actives 0.36% (n = 350,000). CFBE cells, YFP halide quenching; stimulated with forskolin plus potentiator P3; % fluorescence drop versus neutral controls. AID 720511;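 active = mean added fluorescence quench of at least 8% versus neutral control, with both replicates also reaching 8%; inconclusive = only one of the mean or replicate conditions met; inactive = mean below 8% and not both replicates reaching 8%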;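 note: cells transiently co-express mutant CFTR-F508del with the halide-sensitive YFP; corrector assay measuring rescue of mutant channel to the surface after 24 h compound exposure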
Jurkat NFkB conf: inhibitors of the PMA/ionomycin-induced NF-kB reporter in Jurkat cells, retest; inhibition, % at 4 µM; actives 27% (n = 2,700); Jurkat NF-kB luciferase, 16 h; shares compounds with Jurkat NFkB inh;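 active = inhibition reaching about 45% at 4 µM in either replicate, limit read from the data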;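 note: plate controls were PMA/ionomycin stimulated DMSO wells for no effect and unstimulated DMSO wells for full effect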
Active calls of the source: *; ? = inconclusive; / = not tested or not shown. Sampled rows, rich in hits. Any-hit rate of the full collection: about 0.93%.

SMILES | 697 NFkB inh | Jurkat NFkB inh | HIF activator | CFTR F508del cor | Jurkat NFkB conf
C[C@H](CO)N1C[C@H](C)[C@H](CN(C)Cc2ccncc2)Oc2cc(C3=CCCC3)ccc2S1(=O)=O | / | / | / | -2 | /
O=C1C=C(c2ccc3ncccc3c2)C[C@@H](c2ccc3c(c2)OCO3)C1 | -58 | 70* | / | 9.8* | 50*
COc1cc(NS(=O)(=O)c2ccc(C)cc2)c2ncccc2c1 | -5 | 100* | 1 | / | 62*
CCN1C(=O)C(=Cc2cccc(OC)c2Oc2ccc([N+](=O)[O-])cc2[N+](=O)[O-])SC1=S | -152 | 68* | 0 | -1 | 5
O=C(C1CCC1)N1CC(=O)N2[C@@H](CO)[C@@H](c3ccc(C4=CCCCC4)cc3)[C@@H]2C1 | / | / | / | -1 | /
O=C(c1c(Cl)nc2sccn12)N1CCN(c2cccc(Cl)c2)CC1 | -4 | 61* | 1 | / | 47
COc1cc2c(C(=O)N3CCN(c4cccc(Cl)c4)CC3)cn(C)c(=O)c2cc1OC | -32 | 37 | 3 | / | /
N=c1c(C(=O)NCCc2ccccc2)cc2c(=O)n3ccccc3nc2n1CCCN1CCOCC1 | -15 | 53* | -2 | 0 | 2
Cc1cccc(N2CCN(C(=O)c3ccc4[nH]c(C)c(C)c4c3)CC2)c1C | -37 | 56* | / | 11* | 52*
Cc1ccc2nc(NC(=O)c3ccc4c(c3)OCO4)sc2c1 | -230 | -152 | / | 7 | -135
CCC(=O)N1CC2(C1)CN(CC1CCOCC1)[C@@H](CO)c1c2c2ccc(OC)cc2n1C | / | / | / | 2 | /
C[C@H]1CN([C@@H](C)CO)C(=O)Cc2cc(NS(=O)(=O)c3cn(C)cn3)ccc2O[C@@H]1CN(C)Cc1ccc(C(=O)O)cc1 | / | / | / | -2 | /
O=[N+]([O-])c1ccc(Cl)c(S(=O)(=O)NCCc2ccccn2)c1 | 11 | -166 | / | -1 | 19
Cn1nc([N+](=O)[O-])nc1Sc1nnc(-c2ccccc2)o1 | -165 | 74* | 1 | / | 70*
Cc1cccc(N(C)S(=O)(=O)c2ccc(-c3cnc(C4CC4)o3)cc2)c1 | -122 | 62* | 1 | 1 | 54*
COc1cc(C(=O)N2CCN(c3ccc(C)cc3C)CC2)cc(OC)c1OC | -93 | 63* | 1 | 3 | 21
CC(C)c1cn(CC[C@@H]2CC[C@@H](NC(=O)c3cccc(F)c3)[C@@H](CO)O2)nn1 | / | / | / | 1 | /
COc1ccc(CN2CCC(C(=O)Nc3ccc(Oc4cccnc4)cc3)CC2)c(C)c1C | -41 | 54* | 0 | -3 | 31
c1ccc(CN2CCC(Nc3ncnc4sccc34)CC2)cc1 | -11 | 58* | 3 | -1 | 35
COCC(=O)Nc1ccc2c(c1)C(=O)N(C)[C@@H]1CC[C@@H](CC(=O)NCc3ccc(OC)cc3)O[C@@H]1CO2 | / | / | / | -2 | /
CCOC(=O)c1cnc2c(ccc3ccccc32)c1N | -120 | -166 | 6 | -1 | -117
COCC#Cc1cnc2c(c1)C(=O)N([C@@H](C)CO)C[C@@H](C)[C@@H](CN(C)C)O2 | / | / | / | 1 | /
COc1ccccc1-c1nc(-c2ccc(Br)o2)no1 | -216 | -175 | 2 | -3 | -110
O=C(/C=C/Nc1ccc(F)c(Cl)c1)c1ccccc1 | -165 | -177 | 5 | 3 | -29
C/C(=N\NC(=O)c1c([N+](=O)[O-])c(C)nn1C)c1ccc(NC(=O)C2CCCC2)cc1 | 9 | 53* | 0 | 6 | 50*
SMILES | 697 NFkB inh | Jurkat NFkB inh | HIF activator | CFTR F508del cor | Jurkat NFkB conf
CCOC(=O)C1CCN(C(=O)CCc2c(C)nc3cc(-c4ccccc4)nn3c2C)CC1 | 29 | 24 | -2 | 1 | /
COC(=O)c1[nH]c2c(c1C)C(=O)CC(c1ccc(OC)c(OC)c1)C2 (stereo not drawn) | -34 | -14 | 0 | 1 | /
CCOc1cc(CNCCCN2CCOCC2)cc(Cl)c1OCC(=O)NC(C)(C)C | 1 | -8 | -1 | 0 | /
O=C(NCc1ccc2c(c1)OCO2)c1cc([N+](=O)[O-])ccc1N1CCCCC1 | -54 | 65* | 0 | / | 30
CCc1ccc(/C=N/NC(=O)c2cc(C3CC3)nc3ccc(Br)cc23)s1 | -42 | 56* | 3 | / | 21
CCOCCOC(=O)c1[nH]c2c(c1C)C(=O)CC(c1cccs1)C2 (stereo not drawn) | 16 | 75* | 1 | -5 | 46
S=C(c1ccc(-c2ccc(Cl)cc2)o1)N1CCCCC1 | -181 | -171 | 2 | / | -102
NC(=O)c1c(NC(=O)CSc2nc3c(c(C(F)(F)F)n2)CCc2ccccc2-3)sc2c1CCCC2 | 20 | 2 | 0 | 0 | /
CC(=O)NC(c1ccc(C(C)C)cc1)c1ccc2cccnc2c1O (stereo not drawn) | -32 | 51* | 163* | 8.9* | 74*
Nc1c(C(=O)Nc2ccccc2)nnn1-c1ccc2c(c1)OCCO2 | -234 | -157 | 0 | 1 | -100
CCn1c(/C=C/Nc2ccccc2)[n+](CC)c2ccc(Cl)cc21 | -27 | 58* | 0 | / | 9
COc1cccc(-c2noc(-c3ccc4c(c3)OCO4)n2)c1 | -198 | -185 | -4 | 4 | -102
O=C(C[C@@H]1CC[C@H]2[C@@H](COC[C@@H](O)CN2Cc2ccc(Oc3ccccc3)cc2)O1)Nc1nccs1 | / | / | / | 2 | /
O=C(Nc1ccccc1)C1Cc2ccccc2CN1C(=O)c1ccco1 (stereo not drawn) | -226 | -150 | 4 | / | -106
O=C(COC(=O)c1ccc[nH]c1=O)Nc1ccc(S(=O)(=O)N2CCCC2)cc1 | 15 | 11 | 0 | 3 | /
CCCC(=O)Nc1ccc2c(c1)C(=O)N(C)C[C@H](OC)[C@@H](C)CN(Cc1cncnc1)[C@@H](C)CO2 | / | / | / | 0 | /
O=C(NCCCN1CCOCC1)C(=O)N/N=C/c1ccccc1 | 18 | 3 | 0 | -3 | /
COc1ccc2c3c(n(C)c2c1)[C@H](CO)N(C(=O)CN(C)C)CC31CCN(C(=O)NC(C)C)CC1 | / | / | / | -2 | /
CC(=O)N(C)C[C@@H]1Oc2ncc(C#Cc3cccnc3)cc2C(=O)N([C@H](C)CO)C[C@H]1C | / | / | / | -2 | /
C[C@@H]1CN([C@@H](C)CO)C(=O)c2cccc(NC(=O)c3cnccn3)c2O[C@H]1CN(C)C(=O)Nc1ccc(F)cc1 | / | / | / | 0 | /
CN1/C(=C\C=C2/C(=O)Oc3ccccc3C2=O)C(C)(C)c2ccccc21 | / | / | 3 | 4 | /
CC(=NCCc1c(C)[nH]c2ccc(C)cc12)C1=C(O)CC(c2ccccc2)CC1=O (stereo not drawn) | -66 | 56* | 0 | / | 8
CC(=NCCc1c(C)[nH]c2ccc(OC(F)(F)F)cc12)C1=C(O)CC(c2ccccc2)CC1=O (stereo not drawn) | -64 | 57* | 1 | 7 | 7
CCN(CC)c1ccc(NC(=O)c2cccc(OC)c2)c(C)c1 | -16 | 4 | 2 | / | /
Cc1cc(C(=O)CN2C(=O)c3ccccc3S2(=O)=O)c(C)n1C(C)C | 10 | 55* | / | -3 | 19
CO[C@@H]1CN(C)C(=O)c2ccc(NC(=O)Nc3ccccc3)cc2OC[C@@H](C)NC[C@@H]1C | / | / | / | 3 | /
C[C@H](CO)N1C[C@H](C)[C@H](CN(C)C(=O)C2CCC2)Oc2ncc(-c3ccncc3)cc2C1=O | / | / | / | -1 | /
